About 350 (0.097%) of roughly 360,000 compounds were called active. The entries come from a sample that favours actives as a whole. Values without a mark were called inactive. Rule as the data show it: active = inhibition above about 16% (passing the limit was not always enough); inconclusive = no clear call, values can overlap the other calls; inactive = below that.

The assay has as its system UDP-N-acetylbacillosamine N-acetyltransferase PglD (Campylobacter jejuni). Description: C. jejuni PglD acetyltransferase inhibitors, primary screen, biochemical, DTNB colorimetric, single point (AID 602405). As to conditions: purified PglD enzyme, DTNB colorimetric CoA detection; at 12.5 µM; hits give high values.
By inhibition is commonly meant the change of the read-out against control, counted positive when it falls. With `CS(=O)(=O)Nc1ccc2c(c1)[C@H]1C[C@@H](CC(=O)NCCc3ccccc3)O[C@@H](CO)[C@H]1O2`, the inhibition was 1.04%. Regarding `CO[C@H]1CN(C)C(=O)c2ccc(NC(=O)C3CC3)cc2OC[C@@H](C)N(C)C[C@H]1C`, the inhibition is 4.48%.

In the case of `COCC(=O)Nc1ccc2c(c1)C(=O)N(C)[C@H]1CC[C@@H](CC(=O)Nc3cn(C)nc3C)O[C@@H]1CO2`, the inhibition was 2.19%.

On to `O=C(C[C@@H]1CC[C@H]2[C@@H](COC[C@@H](O)CN2C(=O)Nc2ccc(Cl)cc2)O1)NC1Cc2ccccc2C1`, for which the inhibition is 2.05%. As to `C[C@H]1CN([C@@H](C)CO)C(=O)c2cc(-c3cccc(F)c3)cnc2O[C@@H]1CN(C)Cc1cncnc1`, the inhibition was 4.73%. With `CCC(=O)Nc1ccc2c(c1)C(=O)N(C)C[C@@H](OC)[C@@H](C)CN(Cc1ccccc1OC)[C@H](C)CO2`, the inhibition was 0.2%. As for `O=C(c1ccccc1)N1C[C@H]2[C@@H](c3ccccc31)[C@H](CO)N2Cc1ccccc1F`, the inhibition is -1.39%. As to `Cc1ccc(S(=O)(=O)Nc2ccc3c(c2)C(=O)N([C@H](C)CO)C[C@H](C)[C@@H](CN(C)C(=O)NC(C)C)OCCCC[C@@H](C)O3)cc1`, the inhibition was -2.85%. For `O=C(C[C@@H]1CC[C@@H](NC(=O)C2CC2)[C@H](CO)O1)NCc1ccncc1`, the inhibition is -0.635%. Then `C[C@H](CO)N1C[C@H](C)[C@@H](CN(C)Cc2ccc3c(c2)OCO3)Oc2c(NC(=O)C3CCOCC3)cccc2C1=O`, with -0.262%; and `CN(C)Cc1cn(CC[C@H]2CC[C@H](NC(=O)Nc3ccccc3F)[C@@H](CO)O2)nn1`, with -0.499%; and `COc1ccc(NC(=O)Nc2ccc3c(c2)C(=O)N([C@@H](C)CO)C[C@@H](C)[C@H](CN(C)Cc2ccc(Cl)c(Cl)c2)O3)cc1`, with 6.96%. With `O=C(Nc1ccccc1)N[C@@H]1CC[C@H](CCn2cc(C3(O)CCCC3)nn2)O[C@@H]1CO`, the inhibition is 2.19%. For the compound `COC(=O)C[C@@H]1C[C@H]2c3cc(NC(=O)CN(C)C)ccc3O[C@H]2[C@H](CO)O1`, the inhibition was 1.44%. On to `Cc1noc(C)c1NC(=O)Nc1ccc2c(c1)C(=O)N([C@H](C)CO)C[C@H](C)[C@H](CN(C)C(=O)C1CCCCC1)OCCCC[C@@H](C)O2`, for which the inhibition was 0.321%. Regarding `Cc1ccc(S(=O)(=O)N2CCC(C(=O)N3CCCCCCC3)CC2)cc1`, the inhibition is -2.53%. Take `C[C@H](CO)N1C[C@H](C)[C@H](CN(C)Cc2ccc(C(=O)Nc3ccccc3N)cc2)Oc2c(NC(=O)Nc3ccccc3)cccc2C1=O`: the inhibition is 1.92%. Take `CCC(=O)N1[C@@H](CO)[C@@H]2c3ccccc3N(C(=O)c3ccccc3F)C[C@@H]21`: the inhibition was -0.466%.

For `CCCCC(=O)Nc1ccc(C(=O)NCCCn2ccnc2)cc1`, the inhibition is 20.6% (active). On to `Cc1noc(C)c1S(=O)(=O)N(C)C[C@H]1Oc2ccc(NC(=O)Cc3ccccc3)cc2CC(=O)N([C@@H](C)CO)C[C@H]1C`, for which the inhibition was 2.8%.

Turning to `C[C@@H]1CN([C@@H](C)CO)C(=O)c2cc(C#CCN(C)C)cnc2O[C@@H]1CN(C)Cc1ccccn1`, the inhibition was 3.09%. With `CC(=O)Nc1ccc(OC(=O)COc2ccc(Br)cc2)cc1`, the inhibition is 83.3% (active). `CCOC(=O)CSC1=C(C#N)C(c2sccc2C)CC(=O)N1` (stereo not given): the inhibition is -0.988%.

With `CC(=O)N(C)C[C@H]1Oc2cc(C#CCN(C)C)ccc2S(=O)(=O)N([C@H](C)CO)C[C@H]1C`, the inhibition was -4.02%. Consider `OC[C@@H]1Nc2ccc(-c3ccc(F)cc3)cc2[C@@H]2[C@H]1CCN2Cc1ccc(F)cc1`, for which the inhibition is 0.0285%.

`C[C@@H]1CN([C@H](C)CO)S(=O)(=O)c2ccc(-c3cccc(C#N)c3)cc2O[C@@H]1CN(C)C(=O)Nc1ccccc1F`: the inhibition was -1.07%. Turning to `O=C(C[C@H]1C[C@@H]2c3cc(NC(=O)C4CCC4)ccc3O[C@@H]2[C@@H](CO)O1)NCCN1CCCCC1`, the inhibition is 3.36%. In the case of `C[C@@H]1CCCCO[C@@H](CN(C)Cc2ccc(C(=O)O)cc2)[C@H](C)CN([C@H](C)CO)C(=O)c2cc(NC(=O)Nc3ccc(F)cc3)ccc2O1`, the inhibition is 0.576%. As to `CN1C(=O)c2cc(NC(=O)C3CC3)ccc2OC[C@@H]2O[C@H](CC(=O)NCC3CCCCC3)CC[C@@H]21`, the inhibition is 0.676%. For `C[C@@H]1CCCCO[C@@H](CN(C)C(=O)Cc2ccccc2)[C@@H](C)CN([C@@H](C)CO)C(=O)c2cc(NC(=O)c3ccccc3)ccc2O1`, the inhibition is -0.412%. For the compound `COc1ccc(S(=O)(=O)Nc2cccc3c2O[C@@H](CN(C)C(=O)NC(C)C)[C@H](C)CN([C@@H](C)CO)C3=O)cc1`, the inhibition is 3.51%. Regarding `CCCOc1ccc(F)cc1-c1cc(C(=O)NCc2ccc(F)cc2)[nH]n1`, the inhibition is 4.69%. For the compound `COc1cccc(CNC(=O)C[C@H]2CC[C@@H](NC(C)=O)[C@@H](CO)O2)c1`, the inhibition is -2.55%.

Turning to `CC(C)CCNC(=O)c1ccc2c(Cl)c3c(nc2c1)CCC3`, the inhibition was 58.9% (active). Then `C[C@@H]1CN([C@H](C)CO)S(=O)(=O)c2ccc(C#Cc3ccccc3F)cc2O[C@@H]1CN(C)C(=O)c1ccc2c(c1)OCO2`, with -1.88%; and `OC[C@@H]1Nc2ccc(-c3cccc(F)c3)cc2[C@H]2[C@@H]1CCN2Cc1ccncc1`, with -3.81%.

`C[C@@H]1CCCCO[C@@H](CN(C)S(=O)(=O)c2ccccc2)[C@H](C)CN([C@H](C)CO)C(=O)c2cc(NC(=O)CCC(F)(F)F)ccc2O1`: the inhibition was 0.918%.

As for `CC(C)CC#Cc1cnc2c(c1)C(=O)N([C@H](C)CO)C[C@H](C)[C@@H](CN(C)C(=O)Cc1cccnc1)O2`, the inhibition is -1.63%.

With `C=CC1=C(C(=O)O)N2C(=O)[C@@H](NC(=O)/C(=N\OCC(=O)O)c3csc(N)n3)[C@H]2SC1`, the inhibition was -2.51%. In the case of `CN1c2ccc(-c3ccccc3F)cc2[C@H]2[C@H](CCN2C(=O)Nc2cc(F)ccc2F)[C@H]1CO`, the inhibition is -0.933%. As to `CC(=O)Nc1ccc(NC(=O)CCCNC(=O)c2ccc(Cl)cc2)cc1`, the inhibition is -4.6%. Turning to `CSc1ccc(S(=O)(=O)NCc2ccc(Cl)cc2)cc1`, the inhibition is 26.5% (active).

With `CC(C)NC(=O)N[C@H]1C=C[C@H](CC(=O)NCCN2CCCC2)O[C@@H]1CO`, the inhibition is 0.57%. For the compound `C[C@H]1CN([C@@H](C)CO)S(=O)(=O)c2ccc(C#Cc3ccccc3F)cc2O[C@@H]1CN(C)C(=O)c1ccc2c(c1)OCO2`, the inhibition was 1.7%. For the compound `CSCCC(NC(=O)c1ccccc1)C(=O)N1CCCCCCC1` (stereo not given), the inhibition is 6.24%. Take `CC(C)NC(=O)Nc1ccc2c(c1)C(=O)N([C@H](C)CO)C[C@@H](C)[C@@H](CN(C)S(=O)(=O)c1cccs1)OCCCC[C@@H](C)O2`: the inhibition was -0.385%. As for `COc1cccc(CNC(=O)C[C@@H]2C=C[C@@H](NC(=O)C3CCC3)[C@@H](CO)O2)c1`, the inhibition was -2.99%. With `C[C@@H]1CN([C@H](C)CO)S(=O)(=O)c2ccc(/C=C/c3ccccc3)cc2O[C@@H]1CN(C)C(=O)Nc1ccc(F)cc1` the figure was 4.65%.

Turning to `O=C(NCC[C@@H]1CC[C@@H](NC(=O)Nc2cc(F)ccc2F)[C@H](CO)O1)Nc1ccc(Cl)cc1`, the inhibition was 0.614%. As to `O=C(c1cccc(Cl)c1)N1CCN(Cc2ccccc2)CC1`, the inhibition was -4.44%. On to `CN1CCN(C(=O)C[C@@H]2C=C[C@@H](NS(=O)(=O)c3cccc(F)c3)[C@@H](CO)O2)CC1`, for which the inhibition was -7.9%. With `COc1ccccc1C(=O)Nc1ccc(C)c(S(=O)(=O)N2CCCCC2)c1`, the inhibition is -5.07%. For `CNC(=O)C[C@@H]1CC[C@@H]2[C@H](COC[C@@H](O)CN2S(=O)(=O)c2ccccc2Cl)O1`, the inhibition is 1.56%. As for `C[C@@H]1CN([C@H](C)CO)C(=O)c2cc(C#Cc3ccccn3)cnc2O[C@H]1CN(C)CC1CCOCC1`, the inhibition is 14.4%. Then `CCCN1C[C@@H](C)[C@@H](OC)CN(C)C(=O)c2ccc(NS(C)(=O)=O)cc2OC[C@@H]1C`, with 0.769%; and `O=C(NNC(=O)c1ccco1)Nc1ccccc1`, with 3.41%; and `Cc1noc(C)c1NC(=O)N(C)C[C@H]1Oc2c(NS(=O)(=O)c3cccs3)cccc2C(=O)N([C@@H](C)CO)C[C@@H]1C`, with 0.536%. Regarding `C[C@H]1CN([C@@H](C)CO)C(=O)Cc2cc(NC(=O)c3ccncc3)ccc2O[C@@H]1CN(C)C(=O)Nc1ccccc1`, the inhibition is 3.86%.

Take `CCOC(=O)C1CCN(CC(=O)Nc2ccc(OC)c(S(=O)(=O)N3CCCCC3)c2)CC1`: the inhibition was 2.34%. `Cc1csc(SCC(=O)Nc2ccc(C)c(S(=O)(=O)N(C)C)c2)n1`: the inhibition was 3.71%. With `COc1cccc(-c2ccc3c(c2)O[C@H](CN(C)Cc2ccncc2)[C@H](C)CN([C@H](C)CO)S3(=O)=O)c1` the figure was -0.814%; with `Cc1ccc(S(=O)(=O)NCC[C@H]2CC[C@H](NC(=O)c3ccccn3)[C@H](CO)O2)cc1`, 0.367%; with `Cc1ccc(S(=O)(=O)NCCC(=O)NCc2ccc(Cl)cc2)cc1C`, -81.7%. Regarding `CC(C)NC(=O)N1[C@@H]2CN(C(=O)Nc3ccc(F)cc3)c3ccccc3[C@@H]2[C@@H]1CO`, the inhibition is 2.48%.

Consider `C=CCOC(=O)C1=C(C)NC(SCC(=O)OCC)=C(C#N)C1c1ccc(C)cc1` (stereo not given), for which the inhibition was 25.9% (active).

The record behind these values is PubChem BioAssay AID602405 (Broad Institute, 2012).
